# HepG2 tox = qHTS for Inhibitors of TGF-b: Cytotox Counterscreen | HepG2 CAGA-GFP viability, ATP luminescence, 18 h | Potency, µM (highest dose often 46.1 µM), without a hit: at the top dose activity change, negative = cytotoxicity, hits mostly cytotoxic | 410,000 tested, 0.76% active; note: potency is the fitted concentration of half-maximal effect
#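 CellTiter-Glo luminescence gave cytotoxicity after 18 hours at 37 degrees C. The cells were HepG2 CAGA-GFP in 1% FBS DMEM, stimulated with 500 pg/mL TGF-beta after compound addition. %Activity was normalised to no-cell wells (complete cell-killing) and DMSO (no toxicity), and curves were fitted and classified.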
# TGFb inhibitor = qHTS for Inhibitors of TGF-b; HepG2 CAGA-GFP TGF-b/SMAD3 reporter, GFP fluorescence, 18 h; TGF-beta stimulated, 500 pg/mL final; Potency, µM (titrated, usually from 46.1 µM), for the others: at the top dose activity, negative = inhibition, usual class: inhibitors; 410,000 tested, 1.2% active; note: potency is the fitted concentration of half-maximal effect; % is set by controls: 0 for no effect and ±100 for the full control effect; nearly all actives have a fitted effect of over 65% in size
#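 HEPG2 CAGA-GFP reporter cells (1000/well, DMEM with 1% FBS) received compounds, then recombinant TGF-beta at 500 pg/mL final for 18 hours at 37 degrees C. Per-cell GFP summed per well was normalised to unstimulated and stimulated DMSO controls before curve fitting.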
# TDP1 inh = qHTS Assay for Inhibitors of Tyrosyl-DNA Phosphodiesterase (TDP1); 350,000 tested, 0.28% active; Potency, µM (series often up to 130 µM), for the others: at the top dose activity change, negative = inhibition, hits mostly inhibitors; AID 485290, 2010; recombinant TDP1, AlphaScreen DNA substrate cleavage; Tyrosyl-DNA phosphodiesterase 1 (Homo sapiens), Q9NUW8; note: potency is the fitted concentration of half-maximal effect; % is set by controls: 0 for no effect and ±100 for the full control effect; nearly all actives have a fitted effect of over 40% in size
# Target sequence (Q9NUW8 whole entry, looked up): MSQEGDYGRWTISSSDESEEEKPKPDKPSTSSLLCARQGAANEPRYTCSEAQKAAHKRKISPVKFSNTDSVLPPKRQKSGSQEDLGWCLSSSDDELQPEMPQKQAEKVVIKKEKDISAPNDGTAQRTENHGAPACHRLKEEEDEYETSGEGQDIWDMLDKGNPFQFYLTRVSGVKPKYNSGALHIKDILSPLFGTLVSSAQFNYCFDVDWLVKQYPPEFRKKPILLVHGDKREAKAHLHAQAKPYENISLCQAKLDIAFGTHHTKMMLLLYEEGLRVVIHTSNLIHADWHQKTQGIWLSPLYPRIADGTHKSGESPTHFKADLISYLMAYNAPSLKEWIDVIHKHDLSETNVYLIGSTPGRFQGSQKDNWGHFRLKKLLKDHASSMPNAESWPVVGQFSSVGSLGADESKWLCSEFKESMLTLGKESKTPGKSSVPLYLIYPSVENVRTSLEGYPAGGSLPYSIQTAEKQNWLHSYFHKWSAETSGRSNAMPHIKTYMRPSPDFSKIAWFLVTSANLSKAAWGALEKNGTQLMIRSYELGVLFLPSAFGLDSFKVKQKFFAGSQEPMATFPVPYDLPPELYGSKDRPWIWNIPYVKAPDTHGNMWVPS
#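 E. coli-derived human Tdp1, 1 nM final. Cpd preinc 15 min RT; substrate 15 nM final, 5 min RT; AS bead mix 10 ug/ml final, 10 min RT. Signal loss = tyrosine-FITC cleavage. No-enzyme wells = max signal.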
# TDP1 cell CPT = qHTS for Inhibitors of human tyrosyl-DNA phosphodiesterase 1 (TDP1): qHTS in cells in presence of CPT | chicken DT40 Tdp1-/-;hTDP1 cells + 20 nM CPT, ATP luminescence, 48 h | Potency, µM (highest dose often 46.2 µM), without a hit: at the top dose activity change, negative = growth inhibition, usual class: inhibitors | 420,000 tested, 12% active | AID 686979, 2013; note: potency is the fitted concentration of half-maximal effect; % is set by controls: 0 for no effect and ±100 for the full control effect; nearly all actives have a fitted effect of over 55% in size
#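 Cell growth measured by CellTiter-Glo luminescence after a minimum 48 h, 37 C compound exposure with 20 nM CPT in Tdp1-knockout DT40 cells stably expressing hTDP1, seeded 400/well; qHTS titration format.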
# IL1B secr inh = qHTS for Inhibitors of Inflammasome Signaling: IL-1-beta AlphaLISA Primary Screen; AID 743279, 2014; activity change, % at 57.5 µM; THP-1 LPS/ATP IL-1B secretion, AlphaLISA, 16 h; hits give low values; 360,000 tested, 4.7% active; in the data active = activity change below about -50%; inconclusive = mostly about -30% to -49%; note: % is set by controls: 0 for no effect and ±100 for the full control effect
#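 THP-1 cells pretreated 1 hr with compounds (up to 57.5 uM final), then stimulated with LPS (250 ng/mL final) plus ATP (1.25 mM final); secreted IL-1B measured by AlphaLISA after 16 hr, decreased signal indicating inhibition.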
# TDP1 cell noCPT = qHTS for Inhibitors of human tyrosyl-DNA phosphodiesterase 1 (TDP1): qHTS in cells in absence of CPT. DT40 Tdp1-/- hTDP1 cells, no CPT, ATP luminescence, 48 h. Potency, µM (series often up to 46.2 µM), inactives show at the highest dose activity change, negative = growth inhibition, actives largely listed as inhibitors. 420,000 tested, 15% active. AID 686978, 2013; note: potency is the fitted concentration of half-maximal effect; % is set by controls: 0 for no effect and ±100 for the full control effect; nearly all actives have a fitted effect of over 55% in size
#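 Luminescent ATP content (CellTiter-Glo) served as the growth readout. Knockout chicken DT40 cells expressing human TDP1 were exposed to compounds without camptothecin for a minimum 48 hr at 37 °C.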
# * marks the source's active call; other numbers are inactive results; ? = inconclusive; . = no result given; [ ] = another dose, or the depositor's remark. Hits are enriched below; roughly 18% of the tested compounds scored in any of these assays. Unless noted, calls come from the whole dose curve; as a rule, active = well fitted curve in the direction sought with a large enough effect; inconclusive = small, poorly fitted or top-dose-only effect, or another doubt; inactive = no such curve, though single readings can be large; an effect the other way counts as inactive or inconclusive.
SMILES,HepG2 tox,TGFb inhibitor,TDP1 inh,TDP1 cell CPT,IL1B secr inh,TDP1 cell noCPT
O=C(Nc1nnc(SCC(=O)N2CCCCC2)s1)c1c(F)cccc1F,-3.9%,2.1%,1.5%,6.0%,-4.2,-0.9%
CCc1cccc2c(N=O)c(O)[nH]c12,-20.3%,2.4%,1.1%,-1.9%,-64.2*,-17.4%
CC(=O)N1N=C(c2ccc(C)cc2)OC1c1ccc(Br)cc1 (centres undefined),-11.0%,2.1%,-2.8%,4.8%,-68.9*,-29.0%
C/C=C(\C)C(=O)NCCN1C2=NC[C@H](C(C)C)N2C[C@H]1Cc1ccc(O)cc1,-1.1%,-2.3%,2.6%,-0.2%,26.3,-5.4%
Cc1ccc(-c2noc(-c3cc(-c4ccc(F)cc4)n[nH]3)n2)cc1,-22.7%,-7.0%,-5.3%,-12.2%,.,?
CS(=O)(=O)N1Cc2ccccc2CC1C(=O)Nc1ccccc1C(N)=O (centres undefined),0.9%,-2.2%,2.9%,23.1µM*,19.3,-22.7%
CC1=CC(C)(C)N(S(=O)(=O)c2ccc(F)cc2)c2ccccc21,-69.6%,?,-3.0%,25.9µM*,64.4,?
COc1ccc(N2CCN(C(=O)CCNS(=O)(=O)c3ccc(C)cc3)CC2)cc1,-0.5%,7.1%,5.1%,?,0.0,?
CCOc1ccccc1NC(=O)COC(=O)COc1cccc2c1OC(C)(C)C2,-2.0%,5.6%,.,2.9%,-8.7,-10.6%
Cc1ccsc1C(=O)NNC(=O)Nc1ccc(Cl)c(Cl)c1,12.5%,-14.3%,6.8%,-5.7%,-7.2,-24.2%
NC(=O)N/N=C/c1ccc([N+](=O)[O-])o1,-77.4%,?,0.0%,16.4µM*,8.2,3.26µM*
CC(C)OCC(O)CN1CCN(CCN2C(=O)c3cccc4cccc(c34)C2=O)CC1 (centres undefined),-26.6%,-10.4%,2.4%,3.0%,-22.2,?
CCCn1cnc2cc(NCc3cccc(OC)c3)ccc21,-16.7%,-20.2%,6.9%,-22.7%,-8.0,?
COc1ccc(CCNC(=O)CCCn2c(=O)c3cccn3c3ccc(F)cc32)cc1OC,-0.6%,0.0%,2.6%,14.6µM*,.,11.6µM*
Cc1ccccc1CN1CCc2nc(N3CCN(c4ncccn4)CC3)ncc2C1,-32.9%,?,6.2%,?,.,20.6µM*
COc1ccc2oc(-c3ccco3)cc(=O)c2c1,-17.6%,2.1%,5.1%,?,-61.8*,?
Cc1nc(C)c(-c2ccc(SCC(=O)Nc3ccc(F)cc3F)nn2)s1,-6.1%,-9.4%,2.6%,?,0.0,?
COc1cccc(C(=O)N2CCC(CCC(=O)Nc3cccc(C)c3)CC2)c1,10.5%,?,5.7%,?,-5.7,-29.2%
CCC(=O)Nc1nonc1-c1nc2ccccc2n1CCC(C)C,-18.3%,3.9%,-2.8%,?,-9.0,9.2µM*
COc1ccc(S(=O)(=O)N(C)C[C@H]2Oc3c(NC(=O)C4CC4)cccc3C(=O)N([C@H](C)CO)C[C@@H]2C)cc1,2.3%,9.7%,0.5%,16.4µM*,15.2,-14.9%
CCn1cnc2cc(NCc3nc4ccccc4n3Cc3ccccc3)ccc21,-32.2%,-16.9%,7.5%,14.6µM*,-12.9,?
